High-throughput results (PubChem BioAssay)
This is a sample that favours compounds with a hit; in the whole collection about 8% have one here.
TSHR antag: human thyrotropin receptor antagonism; TSHR-expressing cells, TSH-stimulated cAMP HTRF, 2 h; hits give low values; activity change, negative = inhibition, % at 11.5 µM; 330,000 tested, 0.2% active; AID 504810;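 active = activity change below a set negative limit, meaning inhibition stronger than a set level, cut at about -70% in these data; inconclusive = activity change between two set negative limits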
Target sequence (P16473 whole entry, looked up): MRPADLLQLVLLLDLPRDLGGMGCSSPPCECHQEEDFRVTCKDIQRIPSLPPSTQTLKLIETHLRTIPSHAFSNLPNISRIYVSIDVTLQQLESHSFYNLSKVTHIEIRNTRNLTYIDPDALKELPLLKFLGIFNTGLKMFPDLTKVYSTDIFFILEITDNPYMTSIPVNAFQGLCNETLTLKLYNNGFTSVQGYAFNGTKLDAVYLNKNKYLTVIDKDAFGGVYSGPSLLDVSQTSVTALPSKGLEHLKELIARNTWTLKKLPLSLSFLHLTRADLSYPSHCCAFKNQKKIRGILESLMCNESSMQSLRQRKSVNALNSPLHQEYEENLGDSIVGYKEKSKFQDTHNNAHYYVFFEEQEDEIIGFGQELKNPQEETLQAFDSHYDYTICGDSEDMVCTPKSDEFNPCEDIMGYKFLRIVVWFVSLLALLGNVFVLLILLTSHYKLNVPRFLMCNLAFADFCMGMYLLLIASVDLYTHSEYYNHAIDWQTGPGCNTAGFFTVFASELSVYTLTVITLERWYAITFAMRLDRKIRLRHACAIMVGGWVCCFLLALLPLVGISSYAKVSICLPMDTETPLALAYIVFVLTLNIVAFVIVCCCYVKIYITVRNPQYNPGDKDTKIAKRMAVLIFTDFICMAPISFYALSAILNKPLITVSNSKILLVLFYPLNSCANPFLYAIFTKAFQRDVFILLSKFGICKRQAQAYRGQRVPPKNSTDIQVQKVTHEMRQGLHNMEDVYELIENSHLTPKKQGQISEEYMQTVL
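Freshly harvested TSHR cells receive pin-tooled compound, then EC80 TSH at 4nM final. After 2 hours at 37 deg C, antibody in lysis buffer and cAMP-d2 are added; 30 minutes at ambient temperature precede the HTRF read.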
VP16 counter: Gal4-VP16 reporter inhibition counter-screen. AID 2546. Potency, µM (titrated, usually from 53.6 µM), for the others: at the top dose activity, negative = inhibition, actives largely listed as inhibitors. 310,000 tested, 3.5% active. Drosophila S2 Gal4-VP16 UAS-luciferase, luminescence, 20 h;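 also: Gal4-VP16 expression switched on by copper sulfate through the metallothionein promoter; potency is read from the fitted curve at half-maximal effect; nearly all actives have a fitted effect of over 50% in size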
RORgamma inh: blocks mouse ROR gamma transcriptional activity. 310,000 tested, 5.4% active. Drosophila S2 Gal4-RORgamma UAS-luciferase reporter, 20 h. P51450. AID 2551. Potency, µM (top dose mostly 53.6 µM), inactives show top-dose activity change, negative = inhibition, actives largely listed as inhibitors; also: potency is read from the fitted curve at half-maximal effect; nearly all actives have a fitted effect of over 60% in size
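Stably transfected Drosophila Schneider cells are the test system, with ROR gamma fused to Gal4 and luciferase under UAS control; luminescence is read after 20 hr of 700 uM copper sulfate induction at ambient temperature.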
ELG1 repair inh: blocks ELG1-dependent DNA repair in HEK293T cells. HEK293T ELG1-luciferase reporter, luminescence, 16 h; DNA damage induced by 5-fluorouridine. Potency, µM (highest dose often 46.1 µM), for the others: at the highest dose activity change, negative = inhibition, most hits filed as inhibitors. 330,000 tested, 2.3% active; also: potency is read from the fitted curve at half-maximal effect; nearly all actives have a fitted effect of over 55% in size
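Luminescence from the luciferase reporter, measured 30 min after ONE-Glo reagent at room temperature, was the read-out. Beforehand, 2,000 cells per well were exposed for 16 hr at 37 °C to 5-fluorouridine together with compound or vehicle.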
FBPA coupling cs: counter-screen for Giardia aldolase inhibitors: coupling enzyme system; coupling enzyme system counterscreen, AmpLite Red fluorescence; 290,000 tested, 0.67% active; activity change, negative = inhibition, % at 58.2 µM, hits read low; in the data active = activity change below about -30%
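Counterscreen of the coupled detection system alone, without aldolase: glyceraldehyde-3-phosphate coupling enzymes plus AmpLite Red readout. Compounds at 57.5 uM final, 10 min RT preincubation, 20 min RT reaction, fluorescence 525/598 nm.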
An asterisk follows results filed as active; [ ] = remark or other dose. Unless noted, calls follow the shape of the dose curve; as a rule, active = well fitted curve in the direction sought with a large enough effect; inconclusive = small, poorly fitted or top-dose-only effect, or another doubt; inactive = no such curve, though single readings can be large; an effect the other way counts as inactive or inconclusive. % is scaled to controls: 0 for no effect and ±100 for the full control effect.

Results for Cc1ccc(C)c(/C=N/NC(=S)NCCc2ccccc2)c1 ?
TSHR antag: -13; VP16 counter: 7.9µM*; RORgamma inh: 7.1µM*; ELG1 repair inh: -3%; FBPA coupling cs: -3

Results for Cc1ccc(N=c2oc3cc(O)ccc3cc2C(N)=O)cc1 ?
TSHR antag: -6; VP16 counter: 0.89µM*; RORgamma inh: 0.89µM*; ELG1 repair inh: inconclusive; FBPA coupling cs: 8

Results for CN=C1S/C(=C\c2cc(C)n(-c3ccccc3F)c2C)C(=O)N1C ?
TSHR antag: -6; VP16 counter: 18µM*; RORgamma inh: inconclusive; ELG1 repair inh: inconclusive; FBPA coupling cs: -19

Results for COc1ccc(/C=C2\C(=O)c3ccccc3OC2c2ccccc2)cc1 (stereo not given) ?
TSHR antag: -10; VP16 counter: 17%; RORgamma inh: 44%; ELG1 repair inh: 23µM*; FBPA coupling cs: 0

Results for CC(C)(C)OC(=O)C[C@@H]1C/C=C\C[C@@H](CC(=O)N(CCO)Cc2ccccc2)C(=O)N[C@@H](c2ccccc2)COC1=O ?
TSHR antag: 17; ELG1 repair inh: 15µM*

What do the screens show for `O=C(NCc1ccccc1)c1onc(CSc2ccccc2)c1C(=O)NCC1CC1`?
TSHR antag: -19; VP16 counter: -4%; RORgamma inh: inconclusive; ELG1 repair inh: 23µM*; FBPA coupling cs: -6

Results for c1csc(-c2nc3c4ccccc4c4ccccc4c3[nH]2)c1 ?
TSHR antag: -20; VP16 counter: inconclusive; RORgamma inh: inconclusive; ELG1 repair inh: inconclusive; FBPA coupling cs: -9

What do the screens show for `CC(NC(=O)CN1C(=O)NC2(CCCCCC2)C1=O)c1ccccc1` (stereo not given)?
TSHR antag: 138; ELG1 repair inh: 12%

Results for Cc1ccc(N(CC(=O)NCc2ccc(F)cc2)S(=O)(=O)c2c(C)n[nH]c2C)cc1 ?
TSHR antag: -45; VP16 counter: inconclusive; RORgamma inh: 44%; ELG1 repair inh: 1%; FBPA coupling cs: 9

Results for O=C(COC(=O)c1cc(S(=O)(=O)N2CCOCC2)ccc1O)Nc1ccc2c(c1)OCO2 ?
ELG1 repair inh: -3%

Results for Oc1c(C(c2ccc(Cl)cc2)N2CCCC2)cc(Cl)c2cccnc12 (stereo not given) ?
TSHR antag: 6; VP16 counter: inconclusive; RORgamma inh: 1.4µM*; ELG1 repair inh: inconclusive; FBPA coupling cs: -7

What do the screens show for `O=C(Oc1coc(CSc2ncccn2)cc1=O)c1cccc([N+](=O)[O-])c1`?
TSHR antag: -5; VP16 counter: 3%; RORgamma inh: -27%; ELG1 repair inh: 7%; FBPA coupling cs: 2

Results for CCOc1ccc(C(=O)NC(=S)N2CCN(c3ccc(C(F)(F)F)cc3[N+](=O)[O-])CC2)cc1 ?
TSHR antag: 0; VP16 counter: 0.25µM*; RORgamma inh: 0.32µM*; ELG1 repair inh: 12%; FBPA coupling cs: 0

How did O=C(NC(=S)N1CCN(c2ccc(O)cc2)CC1)c1ccco1 do in these assays?
TSHR antag: 3; ELG1 repair inh: -7%

Results for S=C(Nc1ccccc1)N1CCc2ccccc21 ?
TSHR antag: -1; VP16 counter: 16µM*; RORgamma inh: 11µM*; ELG1 repair inh: 17%; FBPA coupling cs: 0

What do the screens show for `O=[N+]([O-])c1cc(/C=N/Nc2nc3ccccc3[nH]2)c(O)cc1O`?
TSHR antag: -19; VP16 counter: 3.2µM*; RORgamma inh: 3.5µM*; ELG1 repair inh: inconclusive; FBPA coupling cs: -3

What do the screens show for `O=S(=O)(c1ccc(F)cc1)c1snnc1-c1ccccc1`?
TSHR antag: -11; VP16 counter: inconclusive; RORgamma inh: inconclusive; ELG1 repair inh: -13%; FBPA coupling cs: -30*

Results for N=c1oc2cc(O)ccc2cc1C(=O)Nc1ccc(Cl)cc1 ?
TSHR antag: -30; VP16 counter: 2µM*; RORgamma inh: 2.2µM*; ELG1 repair inh: inconclusive; FBPA coupling cs: 1

What do the screens show for `Cc1ccc(NC(=S)c2nc3ccccc3[nH]2)cc1`?
TSHR antag: 42; VP16 counter: 7.9µM*; RORgamma inh: 3.2µM*; ELG1 repair inh: inconclusive; FBPA coupling cs: -1

Results for CCOC(=O)C(C)Sc1nc2c(cnn2-c2ccc(F)cc2)c(=O)[nH]1 (stereo not given) ?
TSHR antag: -10; VP16 counter: 3%; RORgamma inh: -2%; ELG1 repair inh: -3%; FBPA coupling cs: -3

How did Cc1ccc(Cl)cc1NC(=S)NCCCSC1CCCCC1 do in these assays?
TSHR antag: -9; VP16 counter: inconclusive; RORgamma inh: 2µM*; ELG1 repair inh: -30%; FBPA coupling cs: -1

How did S=c1[nH]nc(-c2ccncc2)n1Cc1ccco1 do in these assays?
TSHR antag: 0; VP16 counter: 19%; RORgamma inh: 8%; ELG1 repair inh: 13%; FBPA coupling cs: 2

What do the screens show for `COc1ccc(N2CCN(C(=O)c3cccc(F)c3)CC2)c([N+](=O)[O-])c1`?
TSHR antag: -1; VP16 counter: -22%; RORgamma inh: -7%; ELG1 repair inh: 0%; FBPA coupling cs: 5

How did COc1ccc(-c2cc(C(F)F)n3ncc(C(=O)N4CCSCC4)c3n2)cc1 do in these assays?
TSHR antag: -4; VP16 counter: 5%; RORgamma inh: 1%; ELG1 repair inh: 16µM*; FBPA coupling cs: 4

Results for CN(C(=O)C1CCCCC1)C1(C)CCS(=O)(=O)C1 (stereo not given) ?
TSHR antag: 1; ELG1 repair inh: 11%

Results for COc1ccc(C(C[N+](=O)[O-])c2c(C)[nH]n(-c3ccccc3)c2=O)cc1 (stereo not given) ?
TSHR antag: 6; VP16 counter: inconclusive; RORgamma inh: 13µM*; ELG1 repair inh: -15%; FBPA coupling cs: -39*

How did O=C(Nc1cccc(O)c1)c1cc(-c2cccs2)on1 do in these assays?
TSHR antag: -6; VP16 counter: 3.5µM*; RORgamma inh: 2µM*; ELG1 repair inh: inconclusive; FBPA coupling cs: -1

How did CC1CCN(c2ccc(NC(=S)NC(=O)c3ccco3)cc2)CC1 do in these assays?
TSHR antag: -13; VP16 counter: 7.1µM*; RORgamma inh: 3.2µM*; ELG1 repair inh: inconclusive; FBPA coupling cs: 0

Results for COC(=O)c1cc(-c2ccc3c(c2)OCO3)nc2ccccc12 ?
TSHR antag: -13; VP16 counter: 4%; RORgamma inh: 19%; ELG1 repair inh: -19%; FBPA coupling cs: 1

Results for COc1ccc(-c2cnn(-c3ccccc3)c2N)cc1OC ?
TSHR antag: 4; VP16 counter: -6%; RORgamma inh: 10%; ELG1 repair inh: inconclusive; FBPA coupling cs: 5
